Results taken from PubChem BioAssay AID1463 (National Center for Advancing Translational Sciences (NCATS), 2008).
Screen size: about 280,000 compounds; about 2,600 (0.93%) were called active. Inconclusive results (about 8%) are left out. Calls come from the whole dose curve; as a rule, active = well fitted curve in the direction sought with a large enough effect; inconclusive = small, poorly fitted or top-dose-only effect; inactive = flat fitted curve, though single readings scatter. The list comes from a sample in which actives are over-represented; it also holds similar structures and randomly drawn compounds.

assay: Counterscreen qHTS for Inhibitors of Tau Fibril Formation, Fluorescence Polarization; conditions: tau K18 P301L Alexa594 fluorescence, heparin fibrillization; series mostly up to 57.7 µM; activity change, negative = decrease: at the top concentration; note: nearly all actives have a fitted effect of over 55% in size
Outline: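 Human tau K18 P301L (15 uM unlabeled, 0.24 uM Alexa 594-labeled) in 100 mM sodium acetate pH 7 with 20 uM heparin, 6 hr at 37 C. ThT 30 uM added, 1 hr ambient; Alexa 594 FP and total fluorescence read at 555/632 nm.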
% is set by controls: 0 for no effect and ±100 for the full control effect; potency is the fitted concentration of half-maximal effect; tags give direction and shape of the fitted curve or compound fluorescence and quenching.

Row | SMILES | activity change, negative = decrease | Potency
1 | Cc1cccc(OCCSc2nc3ccccc3n2CC(=O)N2CCCCC2)c1C | -7.58% (inactive) | 
2 | COc1ccc(OC)c(CNC(=O)c2c3c(nc4ccccc24)C(=O)N(C2CCCCC2)C3)c1 | 5.73% (inactive) | 
3 | O=c1[nH]c(N2CCN(Cc3ccc4c(c3)OCO4)CC2)nc2c1CCCC2 | 5.42% (inactive) | 
4 | COc1ccc(OC)c(CCNC(=O)CCCn2c(=O)c3cccn3c3cccnc32)c1 | -11.3% (inactive) | 
5 | COc1ccc2[nH]cc(CCNc3ncnc4ccc(-c5ccccc5CN(C)C)cc34)c2c1 | -18.8% (inactive) | 
6 | COc1ccc(NC(=O)CCN2C(=O)/C(=C/c3ccc4c(c3)OCO4)SC2=S)cc1 | -11.1% (inactive) | 
7 | CC(NC(=O)COC(=O)c1ccc2c(c1)OCO2)c1ccccc1 (stereo not drawn) | -7.88% (inactive) | 
8 | O=c1c(-c2ccccc2)coc2cc(O)ccc12 | -0.968% (inactive) | 
9 | NNc1nc2c(Cl)cccc2s1 |  | 15.8 µM [quencher] (active)
10 | COc1ccc(CCNC(=O)c2ccc3c(c2)sc2nc(-c4ccc(C)cc4)cn23)cc1OC | 12.4% (inactive) | 
11 | COc1ccc(NC(=O)c2ccc3nc(C(C)C)oc3c2)cc1OC | -10.9% (inactive) | 
12 | Fc1ccc(C(Nc2ccc(Cl)c(C(F)(F)F)c2)c2nnc(-c3ccccc3)o2)cc1 (stereo not drawn) | -22.3% (inactive) | 
13 | CN(c1ccc(OCC(=O)NC2=NCCS2)cc1)S(=O)(=O)c1ccc(F)cc1 | -15% (inactive) | 
14 | CCCCNC(=O)CCNC(=O)c1ccc(C(C)(C)C)cc1 | -8.92% (inactive) | 
15 | O=C(CSCc1cnn(-c2ccccc2)c1-n1cccc1)NCc1ccccc1Br | -5.24% (inactive) | 
16 | Cc1nc(NNC(=O)c2ccccc2)cc(-c2ccccc2)n1 | -5.45% (inactive) | 
17 | CCSc1ncnc2c(C#N)c3n(c12)CCCCC3 | -3.57% (inactive) | 
18 | CCCNC(=O)C1CCC(Cn2c(=O)c3sccc3n(Cc3ccccc3F)c2=O)CC1 (stereo not drawn) | 9.61% (inactive) | 
19 | COc1ccc2c(c1OC)C(=O)c1ccccc1C2=O | -4.24% (inactive) | 
20 | CN1C(=O)C(CC(=O)Nc2ccccc2)S/C1=N/c1nccs1 (stereo not drawn) | -2.38% (inactive) | 
21 | CCN(CC)C(=O)CSc1nc2cc3c(cc2c(=O)n1CCCC(=O)NCc1ccc2c(c1)OCO2)OCO3 | 0.813% (inactive) | 
22 | CCS(=O)(=O)N1CCc2cc(C(=O)N3CCN(c4ccccc4OC)CC3)ccc21 | -8.44% (inactive) | 
23 | Cc1cc(Nc2ccccc2)nc(N)n1 | 1.59% (inactive) | 
24 | COc1ccc(NS(=O)(=O)c2cc(NC(=O)CC(=O)c3ccc([N+](=O)[O-])cc3)ccc2C)cc1 |  | 7.94 µM [quencher] (active)

Row | SMILES | activity change, negative = decrease | Potency
25 | Oc1ccc(-c2nc3ccc(Cl)cn3c2Nc2ccc3c(c2)OCO3)cc1 | -29.6% (inactive) | 
26 | COc1ccc(/C=N/NC(=O)c2ccncc2)cc1CN1CCCc2ccccc21 |  | 14.1 µM [quencher] (active)
27 | Cc1nc2ccn(Cc3cccs3)c(=O)c2cc1C(=O)NCc1ccc(Cl)cc1 | -12.3% (inactive) | 
28 | Cc1nn(Cc2ccc(F)cc2)c(C)c1NC(=O)c1cc(CC(C)C)on1 | -6.55% (inactive) | 
29 | CC1CCN(CCC(=O)Nc2ccccc2)CC1 | -2.65% (inactive) | 
30 | O=C(N/N=C/c1sc(N2CCCCC2)nc1-c1cccs1)c1cccnc1 |  | 15.8 µM [quencher] (active)
31 | O=[N+]([O-])c1cc(S(=O)(=O)Nc2cccc(Cl)c2)ccc1N=Nc1c(O)[nH]c2ccccc12 |  | 14.1 µM [quencher] (active)
32 | O=C(CN1C(=O)COc2ccc(S(=O)(=O)N3CCOCC3)cc21)N1CCN(c2cccc(Cl)c2)CC1 | -9.08% (inactive) | 
33 | CSc1nc(Nc2ccc(F)cc2)cc(-c2ccccc2)n1 |  | 7.08 µM [quencher] (active)
34 | COc1ccc(C)cc1-n1c(-c2ccc(C)cc2)cc2c1CC(C)(C)CC2=O | -12.5% (inactive) | 
35 | O=C(Cn1c(=O)n(-c2ccc(F)cc2)c(=O)c2sccc21)Nc1cccc(C(F)(F)F)c1 | -26.6% (inactive) | 
36 | COc1ccc(-c2[nH]ncc2CN(C)Cc2c(C)n[nH]c2C)c(OC)c1 | -0.526% (inactive) | 
37 | Fc1ccc2[nH]c3c(N4CCSCC4)ncnc3c2c1 | -10.8% (inactive) | 
38 | COc1ccc(/C=N/Nc2ncnc3sc4c(c23)CCCC4)cc1O |  | 14.1 µM [quencher] (active)
39 | Cc1ccc(NC(=O)Nc2sc3nc4n(c(=O)c3c2C)CCC(C)CC4)c(Cl)c1 (stereo not drawn) |  | 7.08 µM [quencher] (active)
40 | CCc1ccc(NC(=O)c2cnc3c(-c4ccccc4)c(C)nn3c2C)cc1 | -13.4% (inactive) | 
41 | CCSC1=C(C#N)C(=O)n2c1cc1c2CCCC1 |  | 31.6 µM [quencher] (active)
42 | Fc1cc(F)c2nc(Nc3nc4c(F)cccc4s3)sc2c1 | 2.02% (inactive) | 
43 | COc1ccc(OC)c(NC(=O)CCN2CCC(C)CC2)c1 | -2.57% (inactive) | 
44 | O=C(N/N=C/c1c(Cl)[nH]c2ccccc12)c1sc2ccccc2c1Cl |  | 10 µM [quencher] (active)
45 | Cc1ccc(Nc2nc(-c3ccc(O)cc3O)cs2)nc1 |  | 8.91 µM [quencher] (active)
46 | NS(=O)(=O)c1ccc(NC(=S)NC(=O)c2cccc(Br)c2)cc1 | -6.18% (inactive) | 
47 | CCn1c2ccccc2c2cc(NC(=O)CNC)ccc21 | -25.8% (inactive) | 
48 | COc1ccc(C(=O)N2CCC(c3nc4ccccc4o3)CC2)cc1 | 5.71% (inactive) | 
